In PubChem BioAssay (EPA / NIEHS):
The source made the active and inactive calls. Rule for the calls: active = hit-call score of the fitted dose curve at least 0.9, where 1 is the maximum; inactive = score below 0.9.

Legend:
Settings in all cases: mRNA level, 48 h; actives raise or lower the signal
[1] = read-out: Tumor necrosis factor receptor superfamily member 6 (Homo sapiens) (UniProt P25445); test: LTEA_HepaRG_FAS: Life Technologies and Expression Analysis (LTEA) Assay for Fas cell surface death receptor (FAS) using HepaRG (AID 2283447)
Method in brief: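 FAS transcript level was measured by TaqMan qRT-PCR against three housekeeping genes after 48 h chemical exposure. Cells were HepaRG, 0.5% DMSO vehicle, with a top concentration of 100 uM and half-log dilutions over eight points, in duplicate.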

[2] = read-out: Fatty acid synthase (Homo sapiens) (UniProt P49327); test: LTEA_HepaRG_FASN: Life Technologies and Expression Analysis (LTEA) Assay for Fatty Acid Synthase (FASN) using HepaRG (AID 2283448)
Method in brief: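 Differentiated human HepaRG cells were exposed for 48 h in serum-free induction medium to eight half-log concentrations up to 100 uM in 0.5% DMSO, in duplicate. FASN mRNA was quantified by TaqMan qRT-PCR, normalized to ACTB/GAPDH/POLR2A, and fitted bidirectionally against DMSO.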

[3] = read-out: Cyclin D2 (CCND2), CCND2 (gene 894); test: LTEA_HepaRG_CCND2: Life Technologies and Expression Analysis (LTEA) Assay for Cyclin D2 (CCND2) using HepaRG (AID 2283449)
Method in brief: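 Read-out is CCND2 mRNA level measured by qRT-PCR in human HepaRG liver cells and normalised to three housekeeping genes. Chemicals were applied for 48 h at up to 100 uM, with gain or loss fitted relative to 0.5% DMSO.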

[4] = read-out: Cyclin Dependent Kinase Inhibitor 1A (CDKN1A), CDKN1A (gene 1026); test: LTEA_HepaRG_CDKN1A: Life Technologies and Expression Analysis (LTEA) Assay for Cyclin Dependent Kinase Inhibitor 1A (CDKN1A) using HepaRG (AID 2283450)
Method in brief: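 Differentiated HepaRG cells in serum-free induction medium, exposed 48 h in duplicate to eight half-log concentrations up to 100 uM in 0.5% DMSO. mRNA measured by TaqMan qRT-PCR, normalized to ACTB, GAPDH, POLR2A; bidirectional fit versus DMSO.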

[5] = read-out: Cyclin D1 (CCND1), CCND1 (gene 595); test: LTEA_HepaRG_CCND1: Life Technologies and Expression Analysis (LTEA) Assay for Cyclin D1 (CCND1) using HepaRG (AID 2283451);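 for AC50: TaqMan qRT-PCR transcript level normalised to ACTB GAPDH and POLR2A housekeeping genes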
Method in brief: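 Differentiated HepaRG cells exposed 48 h in serum-free induction medium to eight half-log concentrations from 100 uM top, 0.5% DMSO, duplicates. CCND1 mRNA measured by Fluidigm TaqMan qRT-PCR, normalised to ACTB, GAPDH, POLR2A; bidirectional fit.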

[6] = read-out: catalase (CAT), CAT (gene 847); test: LTEA_HepaRG_CAT: Life Technologies and Expression Analysis (LTEA) Assay for catalase (CAT) using HepaRG (AID 2283452);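 for AC50: TaqMan qRT-PCR signal normalized to ACTB GAPDH and POLR2A housekeeping genes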
Method in brief: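 Expression of CAT was quantified by TaqMan qRT-PCR with ACTB/GAPDH/POLR2A normalization after 48 h chemical exposure of HepaRG. Eight-point half-log series, top 100 uM, in 0.5% DMSO; gain or loss fitted against vehicle.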

[7] = read-out: flavin-containing dimethylaniline monooxygenases 3 (FMO3), FMO3 (gene 2328); test: LTEA_HepaRG_FMO3: Life Technologies and Expression Analysis (LTEA) Assay for flavin-containing dimethylaniline monooxygenases 3 (FMO3) using HepaRG (AID 2283453);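 for AC50: FMO3 transcript by TaqMan qRT-PCR normalized to ACTB GAPDH and POLR2A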
Method in brief: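 HepaRG, 48 h exposure, 8-pt half-log series from 100 uM, 0.5% DMSO vehicle, duplicates; FMO3 transcript by Fluidigm TaqMan qRT-PCR, housekeeping-normalized; gain/loss fit vs DMSO.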

[8] = read-out: Cytochrome P450 (CYP1A1), CYP1A1 (gene 1543); test: LTEA_HepaRG_CYP1A1: Life Technologies and Expression Analysis (LTEA) Assay for Cytochrome P450 (CYP1A1) using HepaRG (AID 2283454)
Method in brief: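 Differentiated human HepaRG cells, after 48 h plating, exposed in duplicate for 48 h in serum-free induction medium to 8 half-log concentrations up to 100 uM in 0.5% DMSO. CYP1A1 mRNA by qRT-PCR, normalized to ACTB/GAPDH/POLR2A; bidirectional fit versus DMSO.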

[9] = read-out: CFLAR gene, CFLAR (gene 8837); test: LTEA_HepaRG_CFLAR: Life Technologies and Expression Analysis (LTEA) Assay for CFLAR gene using HepaRG (AID 2283455)
Method in brief: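 HepaRG, 48 h exposure, 8-pt conc-response (100 uM top, half-log), 0.5% DMSO vehicle, duplicates. CFLAR expression by qRT-PCR; ACTB/GAPDH/POLR2A normalization; gain or loss fit vs DMSO baseline.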

[10] = read-out: Forkhead box O1 (FOXO1), FOXO1 (gene 2308); test: LTEA_HepaRG_FOXO1: Life Technologies and Expression Analysis (LTEA) Assay for Forkhead box O1 (FOXO1) using HepaRG (AID 2283456)
Method in brief: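 Readout is FOXO1 transcript level by multiplexed qRT-PCR against three housekeeping genes, curve-fitted in both directions relative to 0.5% DMSO vehicle. Human HepaRG cultures received chemicals for 48 h, up to 100 uM in half-log steps.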

[11] = read-out: Forkhead box O3 (FOXO3), FOXO3 (gene 2309); test: LTEA_HepaRG_FOXO3: Life Technologies and Expression Analysis (LTEA) Assay for Forkhead box O3 (FOXO3) using HepaRG (AID 2283459)
Method in brief: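 HepaRG, 48 h post-dose; 8 conc., half-log from 100 uM, 0.5% DMSO, duplicates; serum-free induction medium. Readout: FOXO3 mRNA, TaqMan qRT-PCR, housekeeping-normalized. Bidirectional curve fit vs DMSO baseline.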

[12] = read-out: ABC Transporter (ABCB1), ABCB1 (gene 5243); test: LTEA_HepaRG_ABCB1: Life Technologies and Expression Analysis (LTEA) Assay for ABC Transporter (ABCB1) using HepaRG (AID 2283460)
Method in brief: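 Expression of ABCB1 was quantified by qRT-PCR against three housekeeping genes after human HepaRG cultures received test chemicals for 48 hours. Concentrations spanned eight half-log steps topping at 100 uM in 0.5% DMSO; gain or loss of signal was fitted relative to vehicle.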

[13] = read-out: growth arrest and DNA damage 45 (GADD45B), GADD45B (gene 4616); test: LTEA_HepaRG_GADD45B: Life Technologies and Expression Analysis (LTEA) Assay for growth arrest and DNA damage 45 (GADD45B) using HepaRG (AID 2283461)
Method in brief: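 Differentiated human HepaRG cells in serum-free induction medium exposed 48 h in duplicate to eight concentrations, top 100 uM, half-log steps, 0.5% DMSO. GADD45B mRNA by TaqMan qRT-PCR, normalized to ACTB, GAPDH, POLR2A; bidirectional fit versus DMSO.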

[14] = read-out: ABC Transporter (ABCC3), ABCC3 (gene 8714); test: LTEA_HepaRG_ABCC3: Life Technologies and Expression Analysis (LTEA) Assay for ABC Transporter (ABCC3) using HepaRG (AID 2283462)
Method in brief: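 Differentiated human HepaRG cells exposed 48 h in serum-free induction medium, 0.5% DMSO vehicle, 8-point half-log series to 100 uM in duplicate. ABCC3 mRNA by qRT-PCR, normalised to ACTB, GAPDH, POLR2A; bidirectional fit vs DMSO.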

[15] = read-out: ABC Transporter (ABCB11), ABCB11 (gene 8647); test: LTEA_HepaRG_ABCB11: Life Technologies and Expression Analysis (LTEA) Assay for ABC Transporter (ABCB11) using HepaRG (AID 2283463)
Method in brief: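 ABCB11 transcript levels are read by Fluidigm TaqMan qRT-PCR after 48 h chemical treatment of human HepaRG cells. Concentrations span 100 uM downward in half-log steps with 0.5% DMSO; gain or loss is fitted against DMSO controls.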

[16] = read-out: ABC Transporter (ABCC2), ABCC2 (gene 1244); test: LTEA_HepaRG_ABCC2: Life Technologies and Expression Analysis (LTEA) Assay for ABC Transporter (ABCC2) using HepaRG (AID 2283464)
Method in brief: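 Differentiated HepaRG cells in serum-free induction medium exposed 48 h to eight half-log concentrations up to 100 uM, 0.5% DMSO, in duplicate. ABCC2 mRNA measured by qRT-PCR (TaqMan, Fluidigm), normalized to ACTB, GAPDH and POLR2A. Fitted in both directions against DMSO.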

[17] = read-out: Broad substrate specificity ATP-binding cassette transporter ABCG2 (Homo sapiens) (UniProt Q9UNQ0); test: LTEA_HepaRG_ABCG2: Life Technologies and Expression Analysis (LTEA) Assay for ABC Transporter (ABCG2) using HepaRG (AID 2283465)
Method in brief: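 Read-out is ABCG2 mRNA induction or loss quantified by qRT-PCR after 48 h chemical treatment of human HepaRG cells, normalized to three housekeeping genes. Concentrations reached 100 uM top in half-log steps; fitting was bidirectional against 0.5% DMSO.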

[18] = read-out: growth arrest and DNA damage 45 (GADD45A), GADD45A (gene 1647); test: LTEA_HepaRG_GADD45A: Life Technologies and Expression Analysis (LTEA) Assay for growth arrest and DNA damage 45 (GADD45A) using HepaRG (AID 2283458)
Method in brief: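 Differentiated HepaRG cells were exposed in duplicate for 48 h in serum-free induction medium to 8-point half-log concentrations up to 100 uM in 0.5% DMSO. GADD45A mRNA was measured by TaqMan qRT-PCR, normalized to ACTB, GAPDH and POLR2A, with bidirectional fitting versus DMSO.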

Measured: AC50

Fatty acid synthase (Homo sapiens), sequence (P49327 whole entry, looked up): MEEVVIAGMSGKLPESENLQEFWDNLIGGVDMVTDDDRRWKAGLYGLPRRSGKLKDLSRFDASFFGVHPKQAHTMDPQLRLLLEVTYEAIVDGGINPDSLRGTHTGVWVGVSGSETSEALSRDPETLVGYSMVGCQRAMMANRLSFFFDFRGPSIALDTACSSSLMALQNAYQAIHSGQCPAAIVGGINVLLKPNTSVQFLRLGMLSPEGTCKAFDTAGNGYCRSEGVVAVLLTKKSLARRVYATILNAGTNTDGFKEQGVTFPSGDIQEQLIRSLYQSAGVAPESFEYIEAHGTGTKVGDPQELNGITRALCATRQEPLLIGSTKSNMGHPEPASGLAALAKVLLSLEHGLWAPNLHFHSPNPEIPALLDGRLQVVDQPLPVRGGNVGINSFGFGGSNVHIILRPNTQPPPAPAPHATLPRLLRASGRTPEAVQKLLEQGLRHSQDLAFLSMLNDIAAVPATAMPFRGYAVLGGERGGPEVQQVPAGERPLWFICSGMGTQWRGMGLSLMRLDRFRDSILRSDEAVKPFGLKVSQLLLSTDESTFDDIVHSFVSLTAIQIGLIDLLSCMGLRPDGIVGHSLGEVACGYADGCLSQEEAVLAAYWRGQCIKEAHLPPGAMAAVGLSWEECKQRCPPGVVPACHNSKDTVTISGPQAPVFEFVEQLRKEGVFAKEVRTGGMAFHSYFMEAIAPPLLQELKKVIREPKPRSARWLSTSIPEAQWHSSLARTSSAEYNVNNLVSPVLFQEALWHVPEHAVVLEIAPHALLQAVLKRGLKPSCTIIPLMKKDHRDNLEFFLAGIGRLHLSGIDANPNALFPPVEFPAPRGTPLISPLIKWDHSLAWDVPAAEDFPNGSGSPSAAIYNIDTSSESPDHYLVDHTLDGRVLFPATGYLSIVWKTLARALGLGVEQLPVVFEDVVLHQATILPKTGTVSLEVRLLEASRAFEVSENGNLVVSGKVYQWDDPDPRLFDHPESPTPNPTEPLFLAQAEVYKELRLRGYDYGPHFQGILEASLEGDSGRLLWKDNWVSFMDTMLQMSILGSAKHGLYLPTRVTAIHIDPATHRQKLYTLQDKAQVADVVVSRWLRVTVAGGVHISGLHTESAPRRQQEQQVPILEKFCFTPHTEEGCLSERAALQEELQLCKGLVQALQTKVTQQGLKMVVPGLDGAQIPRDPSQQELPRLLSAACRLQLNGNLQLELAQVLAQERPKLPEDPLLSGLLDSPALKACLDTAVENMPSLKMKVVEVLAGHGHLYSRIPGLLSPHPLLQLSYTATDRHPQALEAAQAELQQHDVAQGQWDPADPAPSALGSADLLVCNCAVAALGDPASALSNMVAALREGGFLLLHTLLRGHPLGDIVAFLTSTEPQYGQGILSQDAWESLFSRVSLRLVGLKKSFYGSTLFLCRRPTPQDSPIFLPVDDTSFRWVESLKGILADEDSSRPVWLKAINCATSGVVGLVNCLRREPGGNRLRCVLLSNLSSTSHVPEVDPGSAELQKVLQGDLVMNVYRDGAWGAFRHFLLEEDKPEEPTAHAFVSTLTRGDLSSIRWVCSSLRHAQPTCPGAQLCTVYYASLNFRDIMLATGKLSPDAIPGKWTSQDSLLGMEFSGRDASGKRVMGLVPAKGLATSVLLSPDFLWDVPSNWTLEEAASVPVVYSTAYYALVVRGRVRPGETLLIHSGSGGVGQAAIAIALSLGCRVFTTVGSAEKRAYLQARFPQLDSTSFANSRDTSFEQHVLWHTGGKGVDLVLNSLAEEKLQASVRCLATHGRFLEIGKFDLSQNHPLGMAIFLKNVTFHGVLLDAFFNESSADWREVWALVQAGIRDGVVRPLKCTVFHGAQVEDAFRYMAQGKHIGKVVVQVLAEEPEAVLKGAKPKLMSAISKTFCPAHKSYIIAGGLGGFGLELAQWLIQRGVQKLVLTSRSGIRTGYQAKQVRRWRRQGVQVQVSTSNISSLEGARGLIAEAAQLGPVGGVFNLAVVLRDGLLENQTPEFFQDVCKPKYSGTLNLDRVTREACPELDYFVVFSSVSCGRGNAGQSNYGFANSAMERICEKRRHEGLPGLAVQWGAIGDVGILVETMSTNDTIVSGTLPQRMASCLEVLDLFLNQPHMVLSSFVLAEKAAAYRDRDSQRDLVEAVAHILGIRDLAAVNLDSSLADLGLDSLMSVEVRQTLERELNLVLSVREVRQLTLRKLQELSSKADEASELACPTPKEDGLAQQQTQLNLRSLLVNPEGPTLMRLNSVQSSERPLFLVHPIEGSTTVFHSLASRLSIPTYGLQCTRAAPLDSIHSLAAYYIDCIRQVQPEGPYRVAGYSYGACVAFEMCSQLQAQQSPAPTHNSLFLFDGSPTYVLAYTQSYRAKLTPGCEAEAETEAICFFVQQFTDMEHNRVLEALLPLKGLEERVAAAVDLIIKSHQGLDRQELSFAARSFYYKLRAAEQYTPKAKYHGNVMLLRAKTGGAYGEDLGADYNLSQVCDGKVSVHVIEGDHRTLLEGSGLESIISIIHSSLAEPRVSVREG
Broad substrate specificity ATP-binding cassette transporter ABCG2 (Homo sapiens), sequence (Q9UNQ0 whole entry, looked up): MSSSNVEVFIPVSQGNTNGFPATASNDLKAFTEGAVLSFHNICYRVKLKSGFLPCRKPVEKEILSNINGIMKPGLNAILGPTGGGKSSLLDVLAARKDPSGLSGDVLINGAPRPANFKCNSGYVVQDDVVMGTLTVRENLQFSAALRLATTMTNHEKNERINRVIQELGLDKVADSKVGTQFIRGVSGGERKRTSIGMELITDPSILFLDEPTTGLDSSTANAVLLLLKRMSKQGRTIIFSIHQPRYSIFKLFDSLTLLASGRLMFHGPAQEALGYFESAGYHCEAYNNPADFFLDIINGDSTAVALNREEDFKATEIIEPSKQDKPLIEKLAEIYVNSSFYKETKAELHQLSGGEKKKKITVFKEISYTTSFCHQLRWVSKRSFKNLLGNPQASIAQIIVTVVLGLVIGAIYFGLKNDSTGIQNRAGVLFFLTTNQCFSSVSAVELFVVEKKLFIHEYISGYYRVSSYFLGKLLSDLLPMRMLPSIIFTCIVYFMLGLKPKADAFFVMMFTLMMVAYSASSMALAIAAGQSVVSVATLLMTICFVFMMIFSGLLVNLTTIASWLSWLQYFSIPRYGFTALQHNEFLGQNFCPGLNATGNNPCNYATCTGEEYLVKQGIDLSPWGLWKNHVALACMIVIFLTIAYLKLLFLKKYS

COc1cc(C=O)cc2c1[C@H](COC(N)=O)[C@]1(OC(C)=O)ON2C[C@H]2[C@@H]1N2C(C)=O
active: [1] 88.1 µM | [3] 29.6 µM | [5] 50 µM | [6] 0.412 µM | [7] 76.5 µM | [8] 4.09 µM | [10] 3.75 µM | [11] 3.8 µM | [12] 24.3 µM | [13] 92.3 µM | [14] 9.99 µM | [15] 0.38 µM
inactive: [2] | [4] | [9] | [16] | [17]

C[N+](C)(C)CC1CO1 (stereo not drawn)
active: [8] 50 µM
not listed: [15] | [18]
inactive: all other assays above

CC(C)(C)OOC(C)(C)CCC(C)(C)OOC(C)(C)C
active: [8] 64.2 µM
not listed: [10] | [15] | [18]
inactive: all other assays above

ClC1=C(Cl)[C@]2(Cl)[C@H]3[C@H]([C@@H]4C=C[C@H]3C4)[C@@]1(Cl)C2(Cl)Cl
active: [2] 28.7 µM | [8] 38.3 µM | [17] 9.92 µM
not listed: [16] | [18]
inactive: all other assays above

Nc1ccc([N+](=O)[O-])cc1
active: [8] 50 µM
not listed: [18]
inactive: all other assays above

CCC[CH2][Sn]([Cl])([CH2]CCC)[CH2]CCC
inactive: [11] | [13] | [14]
active: [2] 2.86 µM | [4] 88.1 µM | [5] 81.2 µM | [6] 1.66 µM | [7] 2.31 µM | [8] 2.35 µM | [9] 4.12 µM | [10] 18.8 µM | [18] 50 µM | [12] 3.21 µM | [15] 2.06 µM | [16] 3.8 µM | [17] 1.49 µM

O=Cc1ccco1
active: [8] 50 µM
not listed: [3] | [15] | [18]
inactive: all other assays above

O=C(O)C1C2CCC(O2)C1C(=O)O (stereo not drawn)
active: [2] 84.3 µM | [4] 35.8 µM | [5] 32.3 µM | [7] 56.4 µM | [8] 82.6 µM | [11] 37.4 µM | [17] 14.2 µM
not listed: [15] | [18]
inactive: all other assays above
